Molecules are shown by their SMILES. Several values for one entry are separate records, joined by “and”; a condition that tells them apart may be missing. Equal values may be shown once. Results filed as inconclusive are left out. Unmarked numbers belong to inactive results. Activity calls are given as the source filed them. The call rests on the fitted dose curve; in most records, active means well fitted inhibition curve with a large enough effect; inconclusive means small, poorly fitted or top-dose-only effect; inactive means flat fitted curve, though single readings scatter.
On the % scale 0 is the no-effect control and ±100 the full control effect; potency means the concentration at half of the fitted maximal effect.

A short description of the experiment: Primary qHTS for inhibitors of nuclear receptor binding SET domain protein 2 (NSD2) in an isogenic RCH-ACV NSD2 p.E1099K mutant (9B) (AID 1645876). Further: nearly all actives have a fitted effect of over 70% in size. The conditions noted are these: RCH-ACV (leukaemia line) NSD2 E1099K (9B) viability, CellTiter-Glo, 72 h; series mostly up to 44.9 µM; activity change, negative = viability loss: at the top concentration.
Consider `CN(C(=O)Cc1ccccc1)C(CN1CCCC1)c1ccccc1` (stereo unspecified), for which the “activity change, negative = viability loss” value was 2.93%.

Regarding `C=CC(C)(C)c1[nH]c2cccc3c2c1C[C@@H]1[C@@H]3[C@@H](OC(C)=O)[C@H](C)CN1C`, the “activity change, negative = viability loss” value was 3.61%.

With `C=CC(C)(O)CC/C=C(\C)C(=O)O[C@H]1[C@H](O)[C@@H](CO)O[C@@H](OC(=O)[C@]23CCC(C)(C)CC2C2=CCC4[C@@]5(C)CC[C@H](O[C@@H]6O[C@H](CO[C@@H]7OC[C@H](O)[C@H](O)[C@H]7O[C@@H]7OC[C@@H](O)[C@H](O)[C@H]7O)[C@@H](O)[C@H](O)[C@H]6O)C(C)(C)C5CC[C@@]4(C)[C@]2(C)CC3)[C@@H]1OC1OC(C)C(O[C@@H]2OC[C@@H](O)[C@H](O[C@@H]3OC[C@@H](O)[C@H](O)[C@H]3O)[C@H]2O)C(O)C1O` (stereo partly specified), the activity change, negative = viability loss is -17.9% [at 9.23 µM].

With `CCCCCCn1c(=O)c(C(=O)Nc2ccc(C(=O)OCCC)cc2)c(O)c2ccccc21`, the outcome is “inactive [at 9.23 µM]”.

Take `Clc1ccc(OCC2=NCCN2)cc1Cl`: the “activity change, negative = viability loss” value is -3.73%.

As for `COC(=O)N1CCN(C(=O)Cc2ccc(Cl)c(Cl)c2)[C@@H](CN2CCCC2)C1`, the “activity change, negative = viability loss” value is 0.0383%.

`COc1ccccc1CN[C@H]1C2CCN(CC2)[C@H]1C(c1ccccc1)c1ccccc1`: the “activity change, negative = viability loss” value was -20.8%.

Regarding `CCc1[nH]c2ccc(OC)cc2c1CCN(C)C`, the “activity change, negative = viability loss” value was -3.49%.

Regarding `CC(C)=C1CC[C@]23CO[C@H](C2)[C@@](O)(C(=O)O)CCC13` (stereo partly specified), the “activity change, negative = viability loss” value was -11.6%.

`OCCCCC#Cc1cncc(OC[C@@H]2CCN2)c1`: the “activity change, negative = viability loss” value is -0.291%.

For `Oc1ccc2c3c1O[C@H]1[C@H](N(CCCl)CCCl)CC[C@@]4(O)[C@@H](C2)N(CC2CC2)CC[C@]314`, the activity change, negative = viability loss is -5.8% [at 9.23 µM].

`COc1cc(CCNCc2ccccc2O)c(OC)cc1C#N`: the “activity change, negative = viability loss” value was -18.1%.

Take `CC(C)[C@@H](CN1CC[C@@](C)(c2cccc(O)c2)[C@@H](C)C1)NC(=O)[C@H]1Cc2ccc(O)cc2CN1`: the Potency was 18.3 µM (active).

For `Cc1cn(C[C@H](N)C(=O)O)c(=O)n(Cc2cc(-c3ccccc3)sc2C(=O)O)c1=O`, the call was inactive.

Take `CC(C)(C)c1cc(C(C)(C)C)c2c(c1)C(O)(C(F)(F)F)C(=O)O2` (stereo unspecified): the “activity change, negative = viability loss” value is -11.9%.

Turning to `CCN1C[C@]2(COC)[C@H](O)C[C@H](OC)[C@]34[C@@H]5C[C@]6(O)[C@H](OC(=O)c7ccccc7)[C@@H]5[C@@](O)([C@H]([C@H](OC)[C@H]23)[C@@H]14)[C@@H](O)[C@@H]6OC`, the outcome was inactive.

Turning to `Cn1ncnc1COc1nn2c(-c3c(F)cccc3F)nnc2cc1C1CCC1`, the outcome was inactive.

`CCc1c(C(=O)C(N)=O)c2c(OCC(=O)OC)cccc2n1Cc1ccccc1`: the “activity change, negative = viability loss” value was -5.47%.

As to `CCN1C[C@]2(OC(=O)c3ccccc3NC(C)=O)CC[C@H](OC)[C@@]34[C@@H]2C[C@@H]([C@@H]13)[C@@]1(O)C[C@H](OC)[C@H]2C[C@@H]4[C@]1(O)[C@H]2OC`, the call was inactive.

Turning to `COC1=CC(=O)O[C@@H](CCc2ccccc2)C1`, the result was inactive.

Regarding `CN(C)CCc1c[nH]c2ccc(CN3CCN(C)S3(=O)=O)cc12`, the “activity change, negative = viability loss” value is -9.39%.

Turning to `COc1cc(C)[nH]c(=O)c1CNC(=O)c1c(C)n([C@H](C)C2CCOCC2)c2ccccc12`, the Potency entry was “inactive”.

In the case of `COC1C(O)C(OC2CCC3(C=O)C(CCC4C3CCC3(C)C(C5=CC(=O)OC5)CCC43O)C2)OC(C)C1OC1OC(CO)C(O)C(O)C1O` (stereo unspecified), the Potency is 0.171 µM (active).

`CCOc1ccccc1-n1c(C(C)N2CCN(C(=O)COc3ccc(Cl)cc3)CC2)nc2ccccc2c1=O` (stereo unspecified): the Potency was 916 nM (active) and 662 nM (active).

Regarding `CC(N)Cc1c[nH]c2ccccc12` (stereo unspecified), the result was inactive.

In the case of `Cc1c(Cl)cccc1S(=O)(=O)Nc1nc(CC(=O)N2CCN(C)CC2)cs1`, the compound was called inactive.

Consider `Cc1cc(C(=O)CN2CCCC2)c(C)n1-c1ccc(F)cc1`, for which the Potency result is “inactive”.

`CN1[C@@H]2CC[C@H]1CC(OC(=O)C1C=Nc3ccccc31)C2` (stereo partly specified): the “activity change, negative = viability loss” value is -13.9%.

For the compound `COC(=O)C1(C)CCC(O)C2(C)c3cc(O)c(C(C)C)cc3C(O)C(OC(C)=O)C12` (stereo unspecified), the “activity change, negative = viability loss” value was 4.17% [at 17.3 µM].

`CCCN1CCO[C@H]2c3cc(O)ccc3OC[C@@H]21`: the “activity change, negative = viability loss” value is -8.07%.

As to `COC(=O)C1(C)CCC(=O)C2(C)c3c(O)cc(C(C)C)cc3C(O)C(OC(C)=O)C12` (stereo unspecified), the “activity change, negative = viability loss” value was -3.37% [at 17.3 µM].

For the origin of these results see PubChem BioAssay (NCATS).
